GluA2 TARP mod – modulates AMPAR-stargazin complexes; hit rate 3.5% among 40,000; HEK293 GluA2+stargazin, membrane potential dye (FDSS), glutamate EC50; hits were called plate by plate, in both directions; O88602+P19491; calls only at 30 µM;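 active = any of four per-well response measures lying three or more SD from its plate-wide compound average, in either direction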
GIRK2 activator – Activators of human GIRK2-containing channels; AID 1259324; activation (% efficacy), % for hits at 37.5 µM; P48051; 34,000 tested, under 10 active; HEK293 GIRK2/NPY4 cells, thallium flux fluorescence;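 active = primary screen hit, no activity in plain HEK293 cells, and in GIRK2-only cells above 5% efficacy rising with concentration; inactive = the rest, including fluorescent compounds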;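 also: efficacy is normalized control-subtracted fluorescence 15 s after thallium addition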
Large screens that a line does not name were inactive. Shown is part of a subset that was picked to be rich in hits.

CCn1c(C2CC(=O)N(C(C)(C)C)C2)nc2ccccc21 (configuration not stated)	none (no result: GIRK2 activator)
O=C(NCC1CC1)C1CCN(c2cc(Oc3ccccc3)ncn2)CC1	none
COc1cc(C)c(S(=O)(=O)NCCOc2ccc(-c3ccc(F)cc3)nn2)cc1C	GluA2 TARP mod active
Cc1nnc2ccc(OCCNS(C)(=O)=O)nn12	none
Cn1ccc(C(=O)Nc2c(C(N)=O)oc3ccccc23)n1	none
Cc1cc(-n2nc(C)cc2C)n2nc(C(F)(F)F)nc2n1	none
Cc1cccc(S(=O)(=O)N2CCCCCC2)c1	none (no result: GIRK2 activator)
COc1ccc(S(=O)(=O)CCCC(=O)Nc2nc3ccc([N+](=O)[O-])cc3s2)cc1	GluA2 TARP mod active
CCc1ccc(S(=O)(=O)NCCCn2nc(-c3ccc(OC)cc3)ccc2=O)s1	GluA2 TARP mod active
CCOC(=O)CNC(=O)CSc1nnc(-c2ccncc2)o1	none
CCSc1ccccc1C(=O)N1CCN(c2ncnc3c2nnn3-c2ccc(C)cc2)CC1	none (no result: GIRK2 activator)
COC(=O)C1=C(CS(=O)(=O)c2ccccc2)NC(=O)NC1c1ccc(OC)c(OC)c1 (configuration not stated)	GluA2 TARP mod active (no result: GIRK2 activator)
COCc1c(C(=O)NC2CCCC2)nnn1-c1ccc(C)cc1	GluA2 TARP mod active
COc1cccc(-c2nnc3ccc(OCCNC(=O)NC4CCCCC4)nn23)c1	GluA2 TARP mod active
COC(=O)C(C)n1c(C)cn2c3c(=O)n(C)c(=O)n(C)c3nc12 (configuration not stated)	GluA2 TARP mod active
COc1cccc(-c2nnc3ccc(OCCNC(=O)Nc4cccc(C)c4)nn23)c1	none
CCOc1cn(-c2ccc(F)cc2)nc1C(=O)NCCOC	none
O=C(Cc1cccs1)NNC(=O)c1cccn(Cc2ccc(Cl)c(Cl)c2)c1=O	GluA2 TARP mod active
O=c1nc(SCc2ccccc2)c2c(n1CCCO)CCCC2	none
COc1ccc(-c2nnc3ccc(OCCNC(=O)c4ccco4)nn23)cc1	GluA2 TARP mod active
CCC(CC)C(=O)N1CCN(c2ncnc3c2nnn3-c2cccc(OC)c2)CC1	GluA2 TARP mod active (no result: GIRK2 activator)
COc1ccc(NC(=O)c2cc(N3C(=O)CCS3(=O)=O)ccc2Cl)cc1OC	none
COc1ccc2nc(-c3ccc(C)c(NS(=O)(=O)c4ccc(C)s4)c3)cn2n1	GluA2 TARP mod active
CS(=O)(=O)c1ccc(CC(=O)Nc2nc(-c3ccc(Oc4ccccc4)cc3)cs2)cc1	none (no result: GIRK2 activator)
CS(=O)(=O)c1ccc(CC(=O)Nc2ccccc2Oc2ccccc2)cc1	GluA2 TARP mod active (no result: GIRK2 activator)
CC(=O)Nc1ccc(S(=O)(=O)N2CCN(c3c(C)cccc3C)CC2)cc1	none (no result: GIRK2 activator)
O=C(CSc1ncnc2[nH]ncc12)c1ccc(-c2ccccc2)cc1	none (no result: GIRK2 activator)
CCCCOc1ccc(NC(=O)Nc2cc(N3CCCS3(=O)=O)ccc2OC)cc1	none
O=C(Nc1ccc(N2CCCS2(=O)=O)cc1)Nc1ccc(Cl)c(Cl)c1	GluA2 TARP mod active
COc1cccc(CCNC(=O)Cn2cnc(C(C)C)cc2=O)c1	none
O=C(Nc1ccc2c(c1)OCO2)C1CCN(c2ccc(-c3ccc(Cl)cc3)nn2)CC1	GluA2 TARP mod active
COc1cccc(-c2cc(CC(=O)N3CCc4ccccc4C3)no2)c1	GluA2 TARP mod active
Cc1ccc(Cn2c(=O)c3c(nc4oc(-c5ccc(F)cc5)cn43)n(C)c2=O)cc1	GluA2 TARP mod active
COC(=O)c1ccc2c(=O)n(Cc3ccc(C(=O)NC4CCCC4)cc3)c(=S)[nH]c2c1	none
CC(=O)N1CCN(c2oc(-c3ccccc3)nc2S(=O)(=O)c2ccccc2)CC1	none
Cn1nc(CNC(=O)COc2ccccc2F)c2ccccc2c1=O	none
CC(=O)c1ccc(NC(=O)Cn2c(=O)n(Cc3ccccc3)c(=O)c3nscc32)cc1	GluA2 TARP mod active
O=C(NCC1CC(=O)N(Cc2ccccc2)C1)C1CCCCC1 (configuration not stated)	none
Cc1ccc(N2CCCS2(=O)=O)cc1NC(=O)Nc1ccc(Cl)c(Cl)c1	none
CC(C)S(=O)(=O)c1ccc(C(=O)Nc2sc3c(c2C(N)=O)CCCC3)cc1	none
COc1ccc(OCCCC(=O)Nc2cccc(Br)c2)cc1	none
O=C(Nc1cccc(C(F)(F)F)c1)C1CC(=O)N(c2ccc(F)cc2)C1 (configuration not stated)	GluA2 TARP mod active (no result: GIRK2 activator)
O=C(Nc1c2c(nn1-c1ccc(F)cc1)CSC2)C(=O)NC1CCCCCC1	none (no result: GIRK2 activator)
C#CCSc1nnc(-c2cn(C)nc2OC)n1C	none
COc1ccc(S(=O)(=O)CCC(=O)Nc2ccccc2Oc2ccccc2)cc1	none
CCOc1ccc2nc(N(Cc3ccncc3)C(=O)/C=C/c3cccc([N+](=O)[O-])c3)sc2c1	none
O=C(Nc1ccc([N+](=O)[O-])cc1)C(=O)N1CCC(O)CC1	none (no result: GIRK2 activator)
CCCN(CCC)S(=O)(=O)c1ccc(C(=O)Nc2ccccc2OC)cc1	GluA2 TARP mod active (no result: GIRK2 activator)
CCC(=O)Nc1nc2ccc([N+](=O)[O-])cc2s1	GluA2 TARP mod active
O=C(CCCS(=O)(=O)c1ccccc1)Nc1nc(-c2cc([N+](=O)[O-])cs2)cs1	GluA2 TARP mod active
N#C/C(=C\N1CCN(Cc2ccc3c(c2)OCO3)CC1)C(=O)NCc1ccccc1	none
CC(C(=O)Nc1cc(Cl)ccc1O)N1C(=O)c2ccccc2S1(=O)=O (configuration not stated)	GluA2 TARP mod active
COC(=O)c1c2c(nc3c1c(-c1ccco1)nn3C1CCS(=O)(=O)C1)CCC2 (configuration not stated)	none (no result: GluA2 TARP mod)
CCC(=O)N1CCN(c2ncnc3c2nnn3-c2cccc(OC)c2)CC1	none (no result: GIRK2 activator)
COc1ccc(CCNC(=O)C(=O)c2cn(CC(=O)N3CCOCC3)c3ccccc23)cc1	GluA2 TARP mod active (no result: GIRK2 activator)
CCOc1ccccc1NC(=O)C(=O)NCC(c1cccc2ccccc12)N1CCOCC1 (configuration not stated)	none (no result: GIRK2 activator)
Cn1c(=O)c(C(=O)NCCc2ccc(S(N)(=O)=O)cc2)cc2cccnc21	none
COC(=O)Cn1c(=O)c2c(nc3n2CCCN3c2ccc(OC)cc2)n(C)c1=O	none (no result: GIRK2 activator)
CC(C(=O)Nc1ccc(F)c(F)c1F)N1C(=O)c2ccccc2S1(=O)=O (configuration not stated)	none (no result: GIRK2 activator)
COc1ccc(S(=O)(=O)CCC(=O)Nc2sc3c(c2C#N)CCCC3)cc1	none
CCCN(CCC)C(=O)Cn1c(C2CC(=O)N(c3ccccc3C)C2)nc2ccccc21 (configuration not stated)	none
O=C(c1cnn(-c2ccccc2)n1)N1CCC(c2nnc(-c3ccco3)s2)CC1	none
COc1ccc(-c2nnc3ccc(OCCNC(=O)c4cccs4)nn23)cc1OC	none
CCOC(=O)CC(=O)CSc1cc(C)c(C#N)c2nc3ccccc3n12	none
O=C(CN1C(=O)c2ccccc2S1(=O)=O)Nc1nc2ccc([N+](=O)[O-])cc2s1	none
COc1ccc(Cl)cc1NC(=O)c1cc(S(=O)(=O)N2CCN(c3ccccc3F)CC2)ccc1F	none (no result: GIRK2 activator)
Cc1cc(-c2nnc(NC(=O)c3ccc(Cl)s3)o2)nn1C	none

Screens as filed in PubChem.
